Several values for one entry are separate records, joined by “and”; a condition that tells them apart may be missing. Identical values can stand only once. Inconclusive results are not listed. Activity calls are given as the source filed them. How the source made its calls, unless noted: active means hit-call score of the fitted dose curve at least 0.9, where 1 is the maximum; inactive means score below 0.9.

Read-out in experiment [1]: Monokine induced gamma interferon (MIG), CXCL9 (gene 4283)
The experiment in a line: BSK_SAg_MIG: BioMAP Diversity Plus: SAg Assay for Monokine induced gamma interferon (MIG) Biomarker Activity (AID 2283092). The settings on record: primary human HUVEC with PBMC; actives raise or lower the signal. The method in brief:
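HUVEC plus human PBMC co-culture, chemicals dosed and MIG (CXCL9) quantified by ELISA at 24 h. Bidirectional curve fitting against DMSO as negative control and baseline, so both gain and loss of signal count as activity.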

Experiment [2] in a line: BSK_SAg_PBMCCytotoxicity: PBMC Cytotoxicity Assessment in the BioMAP Diversity Plus: SAg Assay (AID 2283093).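 Further: PBMC viability measured as Alamar Blue reduction fluorescence at 546/580 nm; fitted both ways against DMSO so a hit may be loss or gain of signal.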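 On AC50: PBMC superantigen activated with SEB plus TSST-1 one hour after compound addition.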 The note with it: primary human HUVEC with PBMC. The gist of the method: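 Alamar Blue reduction (6 h, ex/em 546/580 nm) read after 90 h culture of PBMC pre-dosed 1 h then stimulated with SEB plus TSST-1, 20 ng/mL each. Gain or loss of signal fitted relative to DMSO.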

Read-out in experiment [3]: Interleukin-8 (IL8), CXCL8 (gene 3576)
Put plainly: BSK_SAg_IL8: BioMAP Diversity Plus: SAg Assay for Interleukin-8 (IL8) Biomarker Activity (AID 2283094). The note with it: primary human HUVEC with PBMC; actives raise or lower the signal. The gist of the method: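 ELISA readout of IL-8 from a superantigen-activated endothelial/PBMC primary human co-culture, taken 24 h post-dosing and fitted in both directions against DMSO; parallel SRB total-protein staining flags overt cytotoxicity.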

Experiment [4] in a line: BSK_SAg_Proliferation: Cell Proliferation Assessment in the BioMAP Diversity Plus: SAg Assay (AID 2283095).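 Further: relative cell number as total protein by SRB absorbance in sub-confluent culture.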 The settings on record: primary human HUVEC with PBMC. The method in brief: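 Relative cell number in the endothelial cell/PBMC co-culture was quantified at 96 h by SRB staining (0.1% SRB, 10% TCA fixation, read at 560 nm). Curves were fitted in both directions relative to DMSO baseline.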

The nature of experiment [5]: BSK_SAg_SRB: Viability Assessment in the BioMAP Diversity Plus: SAg Assay (AID 2283096).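 Further: cells read one day after compound addition; hits may be either gain or loss of signal compared with DMSO.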 The settings on record: primary human HUVEC with PBMC. The method in brief:
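SRB absorbance at 560 nm served as the viability read-out. Cells (HUVEC plus peripheral blood mononuclear cells) were TCA-fixed and stained 24 h post-dosing; activity fitted in both directions against DMSO controls.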

The target in experiment [6] is human CYP1A1, CYP1A1 (gene 1543) (UniProt P04798). The experiment in a line: NVS_ADME_hCYP1A1: NovaScreen (NVS) CYP450-related Enzyme Activity (ADME) Assay for human CYP1A1 (AID 2283100; active means hit-call score of the fitted dose curve at least 0.9, where 1 is the maximum). The gist of the method:
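Inhibition of recombinant CYP1A1 turnover was assessed fluorometrically in a biochemical format 1 h after compound exposure. Testing began at 10 uM in duplicate and progressed to concentration series reaching 20 uM, with on-plate positive and negative controls.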

Experiment [7] addresses human CYP2B6, CYP2B6 (gene 1555) (UniProt P20813). Put plainly: NVS_ADME_hCYP2B6: NovaScreen (NVS) CYP450-related Enzyme Activity (ADME) Assay for human CYP2B6 (AID 2283101; active means hit-call score of the fitted dose curve at least 0.9, where 1 is the maximum). The gist of the method: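 Recombinant human CYP2B6 with fluorogenic substrate, read by fluorescence intensity 1 h after dosing. Primary screen in duplicate at 10 uM, actives followed in concentration series; signal loss relative to acetonitrile control.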

For experiment [8], the target named is human CYP1A2, CYP1A2 (gene 1544) (UniProt P05177). The experiment in a line: NVS_ADME_hCYP1A2: NovaScreen (NVS) CYP450-related Enzyme Activity (ADME) Assay for human CYP1A2 (AID 2283102; active means hit-call score of the fitted dose curve at least 0.9, where 1 is the maximum). The method in brief: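 Inhibition scored as decrease in fluorescent product versus acetonitrile negative control. Enzyme: insect-cell recombinant human CYP1A2, substrate-specific, cell-free. Reading at 0.5 h; 10 uM duplicate initial screen with positive and negative controls on every plate.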
human CYP1A2, CYP1A2 (gene 1544), sequence (P05177 whole entry, looked up): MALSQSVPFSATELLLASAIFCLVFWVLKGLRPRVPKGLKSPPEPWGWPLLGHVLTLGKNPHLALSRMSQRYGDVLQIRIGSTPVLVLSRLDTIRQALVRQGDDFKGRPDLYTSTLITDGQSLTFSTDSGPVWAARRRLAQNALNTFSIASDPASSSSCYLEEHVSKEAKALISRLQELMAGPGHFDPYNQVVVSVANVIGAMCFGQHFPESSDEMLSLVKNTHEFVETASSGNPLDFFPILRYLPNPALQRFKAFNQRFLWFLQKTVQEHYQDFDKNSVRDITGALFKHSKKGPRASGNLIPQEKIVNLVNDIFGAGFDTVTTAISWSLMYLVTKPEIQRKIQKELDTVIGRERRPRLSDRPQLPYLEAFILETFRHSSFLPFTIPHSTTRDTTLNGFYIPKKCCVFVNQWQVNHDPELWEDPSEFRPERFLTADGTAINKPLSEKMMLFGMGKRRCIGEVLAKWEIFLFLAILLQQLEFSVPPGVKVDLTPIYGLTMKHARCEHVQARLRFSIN

human CYP1A1, CYP1A1 (gene 1543), sequence (P04798 whole entry, looked up): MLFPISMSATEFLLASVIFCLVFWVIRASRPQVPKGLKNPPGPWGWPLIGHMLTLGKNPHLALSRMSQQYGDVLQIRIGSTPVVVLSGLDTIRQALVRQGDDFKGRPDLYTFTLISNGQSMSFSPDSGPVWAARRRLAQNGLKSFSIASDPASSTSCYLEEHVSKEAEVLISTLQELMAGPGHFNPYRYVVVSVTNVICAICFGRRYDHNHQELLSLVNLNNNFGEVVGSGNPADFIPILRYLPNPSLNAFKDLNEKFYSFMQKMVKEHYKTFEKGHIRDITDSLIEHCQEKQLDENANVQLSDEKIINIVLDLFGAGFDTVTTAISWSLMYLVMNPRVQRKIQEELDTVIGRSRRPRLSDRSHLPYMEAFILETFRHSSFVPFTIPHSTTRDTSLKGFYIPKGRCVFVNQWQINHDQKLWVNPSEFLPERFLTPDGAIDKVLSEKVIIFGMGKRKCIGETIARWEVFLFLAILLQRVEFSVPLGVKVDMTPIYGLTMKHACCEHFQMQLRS
human CYP2B6, CYP2B6 (gene 1555), sequence (P20813 whole entry, looked up): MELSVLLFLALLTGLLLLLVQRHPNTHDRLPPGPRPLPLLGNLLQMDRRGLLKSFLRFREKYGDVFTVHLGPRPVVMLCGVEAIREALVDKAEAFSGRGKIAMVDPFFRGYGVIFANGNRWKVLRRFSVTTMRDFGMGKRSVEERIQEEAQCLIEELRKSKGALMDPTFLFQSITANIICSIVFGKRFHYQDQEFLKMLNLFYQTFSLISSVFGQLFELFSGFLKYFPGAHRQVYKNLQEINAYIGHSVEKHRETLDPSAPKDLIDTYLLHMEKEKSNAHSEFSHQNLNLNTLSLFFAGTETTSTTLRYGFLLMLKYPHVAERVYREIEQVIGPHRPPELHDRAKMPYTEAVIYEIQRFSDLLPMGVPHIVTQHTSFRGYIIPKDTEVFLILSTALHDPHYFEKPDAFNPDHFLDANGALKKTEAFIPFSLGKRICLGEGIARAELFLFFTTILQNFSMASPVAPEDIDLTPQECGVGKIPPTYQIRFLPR

Turning to `OCC(F)(OC(F)(F)C(F)(OC(F)(F)C(F)(F)C(F)(F)F)C(F)(F)F)C(F)(F)F` (stereo not given), the result in experiment [1] was inactive. Further, the AC50 in experiment [2] was 2.03 µM (active) and 1.97 µM (active); in experiment [3], 2.22 µM (active) and 2.66 µM (active); in experiment [4] it was 2.09 µM (active) and 2.02 µM (active); in experiment [5], 5.05 µM (active) and 3.37 µM (active).
Regarding `O=S(=O)(O)C(F)(F)C(F)(F)OC(F)(F)C(F)(F)F`, the outcome in experiment [1], in experiment [2], in experiment [3], in experiment [4] and in experiment [5] was inactive.
For `c1ccc2c(c1)-c1ccc3ccc4cccc5cc-2c1c3c45`, the result in experiment [1], in experiment [2], in experiment [3], in experiment [4] and in experiment [5] was inactive.
Consider `CC(C)(C)c1cccc(O)c1`, for which the outcome in experiment [1], in experiment [2], in experiment [3], in experiment [4] and in experiment [5] was inactive.
For the molecule `O=C1OC2(c3ccc(O)cc3Oc3cc(O)ccc32)c2ccccc21`, the outcome in experiment [1], in experiment [2], in experiment [3] and in experiment [5] was inactive. In experiment [4], the AC50 was 1.02 µM (active).
`COc1ccccc1NC(=O)CC(C)=O`: the result in experiment [1], in experiment [2], in experiment [3], in experiment [4] and in experiment [5] was inactive.
On to `CCOC(=O)CCCCCCCCC(=O)OCC`, for which the result in experiment [1], in experiment [2], in experiment [3], in experiment [4] and in experiment [5] was inactive.
On to `C=CC(=O)OCC(CO)(COC(=O)C=C)COC(=O)C=C`, for which the concentration at half-maximal activity (AC50) was 601 nM (active) in experiment [1]; 47.6 nM (active) in experiment [2]; 219 nM (active) in experiment [3]; 0.0305 µM (active) in experiment [4]; 2.13 µM (active) in experiment [5].
In the case of `CC(C)(CO)CO`, the result in experiment [1], in experiment [2], in experiment [3], in experiment [4] and in experiment [5] was inactive.
For `CCn1cc(C(=O)O)c(=O)c2ccc(C)nc21`, the result in experiment [1], in experiment [2], in experiment [3], in experiment [4] and in experiment [5] was inactive.
With `CC(=O)OC(C)(C)C1CC=C(C)CC1` (stereo not given), the result in experiment [1], in experiment [2], in experiment [3], in experiment [4] and in experiment [5] was inactive.
As for `CCCCCCCC1CCCC1=O` (stereo not given), the result in experiment [1], in experiment [2], in experiment [3], in experiment [4] and in experiment [5] was inactive.
Regarding `CC(=O)CCC=C(C)CCC=C(C)C`, the outcome in experiment [1], in experiment [2], in experiment [3] and in experiment [5] was inactive. Further, the half-maximal activity concentration (AC50) in experiment [4] was 20 µM (active).
With `C=C(C)C(=O)OCCC(F)(F)C(F)(F)C(F)(F)C(F)(F)C(F)(F)C(F)(F)C(F)(F)C(F)(F)F`, the result in experiment [1], in experiment [2], in experiment [3], in experiment [4] and in experiment [5] was inactive.
For the molecule `CC(=O)c1ccc(C)cc1`, the outcome in experiment [1], in experiment [2], in experiment [3], in experiment [4] and in experiment [5] was inactive.
Regarding `CCCCCCCCCC(=O)OCC`, the outcome in experiment [1], in experiment [3] and in experiment [5] was inactive. Moreover, the AC50 is 34100 nM (active) in experiment [2] and 33.5 µM (active) in experiment [4].
For `NC(=O)c1c(Cl)cccc1Cl`, the outcome in experiment [1], in experiment [2], in experiment [3], in experiment [4] and in experiment [5] was inactive.
For the molecule `CC(C)CCCC(C)(C)O`, the result in experiment [1], in experiment [2], in experiment [3], in experiment [4] and in experiment [5] was inactive.
As for `c1ccc(OCCOc2ccccc2)cc1`, the result in experiment [1], in experiment [2], in experiment [3], in experiment [4] and in experiment [5] was inactive.
As to `O=C(O)C(F)(F)C(F)(F)C(F)(F)C(F)(F)C(F)(F)C(F)(F)C(F)(F)C(F)F`, the result in experiment [1], in experiment [2], in experiment [3], in experiment [4] and in experiment [5] was inactive.
Take `CCCO[Si](OCCC)(OCCC)OCCC`: the outcome in experiment [1], in experiment [2], in experiment [3], in experiment [4] and in experiment [5] was inactive.
As to `CC1=CC(C)C(C=O)C(C)C1` (stereo not given) (tested in a mixture with another compound), the outcome in experiment [1], in experiment [2], in experiment [3], in experiment [4] and in experiment [5] was inactive.
`CCCCN(CCO)CCO`: the outcome in experiment [1], in experiment [2], in experiment [3], in experiment [4] and in experiment [5] was inactive.
With `COC(=O)c1ccc(C(=O)OC)cc1`, the result in experiment [1], in experiment [2], in experiment [3], in experiment [4] and in experiment [5] was inactive.
As for `C#C[C@]1(O)CC[C@H]2[C@@H]3CCc4cc(O)ccc4[C@H]3CC[C@@]21C`, the molecule was called inactive in experiment [6] and in experiment [7].
Regarding `O=C(c1ccc(OCCN2CCCCC2)cc1)c1c(-c2ccc(O)cc2)sc2cc(O)ccc12`, the half-maximal activity concentration (AC50) in experiment [6] was 6330 nM (active).
As to `CC/C(=C(\c1ccccc1)c1ccc(OCCN(C)C)cc1)c1ccccc1`, in experiment [7], the outcome was inactive.
As for `C=C(C)C(N)=O`, the molecule was classed as inactive in experiment [8].

As a reminder, the AC50 is the concentration giving half of the maximal activity seen.
